FLuc modulator = qHTS profiling assay for firefly luciferase inhibitor/activator using purifed enzyme and Km concentrations of substrates (counterscreen for miR-21 project); Luciferin 4-monooxygenase (Photinus pyralis), P08659; 360,000 tested, 6.9% active; purified FLuc, Km substrates, luminescence inhibition; Potency, µM (top dose mostly 57.5 µM), inactives show at the highest dose activity change, negative = inhibition, usual class: inhibitors; AID 588342, 2011;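 further: plate controls were vehicle for no effect and reference inhibitor for full effect; nearly all actives have a fitted effect of over 55% in size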
Target sequence (P08659 whole entry, looked up): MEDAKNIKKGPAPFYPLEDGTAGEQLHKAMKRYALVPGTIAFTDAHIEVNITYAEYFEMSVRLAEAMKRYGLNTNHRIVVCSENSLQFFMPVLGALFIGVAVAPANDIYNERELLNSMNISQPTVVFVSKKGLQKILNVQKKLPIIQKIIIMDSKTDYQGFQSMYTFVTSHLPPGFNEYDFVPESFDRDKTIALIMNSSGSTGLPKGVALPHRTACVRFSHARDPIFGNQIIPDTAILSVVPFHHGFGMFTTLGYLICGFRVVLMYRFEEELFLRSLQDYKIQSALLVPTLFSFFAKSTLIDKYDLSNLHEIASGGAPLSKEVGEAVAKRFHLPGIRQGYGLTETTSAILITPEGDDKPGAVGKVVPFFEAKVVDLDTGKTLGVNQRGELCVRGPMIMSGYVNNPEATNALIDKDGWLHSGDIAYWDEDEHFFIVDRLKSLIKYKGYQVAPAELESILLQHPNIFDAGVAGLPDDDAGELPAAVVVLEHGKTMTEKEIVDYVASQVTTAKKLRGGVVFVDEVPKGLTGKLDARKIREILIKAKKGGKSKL
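Biochemical qHTS of compounds, final roughly 60 µM downward over six points, against 10 nM purified firefly luciferase using Km concentrations of substrates (10 uM D-luciferin, 10 uM ATP) in Tris acetate pH 7.5 buffer; luminescence output.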
Rab9 prom act = qHTS Assay for Rab9 Promoter Activators; 320,000 tested, 2.8% active; Potency, µM (highest dose often 9.22 µM), for inactives: at the highest dose activation, negative = inhibition, most hits filed as activators; AID 485297, 2010; Huh7 Rab9 promoter-luciferase reporter, luminescence, 24 h; further: % of control where 0% means no effect; nearly all actives have a fitted effect of over 60% in size
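Huh7 cells stably carrying Rab9 promoter–luciferase reporter, plated 1500 cells/well, compound added after 2 h and incubated 24 h at 37 °C; luciferase luminescence then read after 10 min with detection reagent.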
SMN2 splice enh = qHTS Assay for Enhancers of SMN2 Splice Variant Expression | 210,000 tested, 2.8% active | HEK293 SMN2-luciferase splicing reporter, luminescence, 30-36 h | Potency, µM (doses to about 46.1 µM), for inactives: at the highest dose activity change, positive = activation, hits mostly activators; further: % of control where 0% means no effect; nearly all actives have a fitted effect of over 55% in size
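HEK293 cells carry an SMN2 […]–luciferase reporter in which exon 7 inclusion puts luciferase in frame. Cells were plated 10-12 h before compound addition, then incubated 30-36 h at 37C. ONE-Glo luminescence was read; sodium butyrate at 4.5 mM final served as control.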
ELG1 genotox = qHTS screen for small molecules that induce genotoxicity in human embryonic kidney (HEK293T) cells expressing luciferase-tagged ELG1 | HEK293T ELG1-luciferase reporter, luminescence, 16 h | Potency, µM (titrated, usually from 46 µM), for inactives: at the top dose activity change, positive = activation, usual class: activators | 330,000 tested, 1.3% active | AID 504466, 2011; further: % of control where 0% means no effect; nearly all actives have a fitted effect of over 60% in size
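Genotoxicity was scored as increased ELG1-luciferase reporter signal, measured by ONE-Glo luminescence (30 min, room temperature). Compound or vehicle exposure of the HEK293T reporter cells lasted 16 hr at 37°C.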
NPC1 prom act = qHTS Assay for NPC1 Promoter Activators | Huh7 NPC1 promoter luciferase reporter, 24 h | Potency, µM (titrated, usually from 9.22 µM), inactives show at the top dose activation, most hits filed as activators | 320,000 tested, 2.4% active | AID 485313, 2010; further: % of control where 0% means no effect; nearly all actives have a fitted effect of over 60% in size
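Huh7 reporter cells (NPC1 promoter driving luciferase) are dosed with compound for 24 h at 37 °C, 5% CO2; luciferase detection reagent is then added and luminescence measured after 10 min at ambient temperature.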
* hit, by the source's call; ? = inconclusive; . = not tested or not shown; [ ] = dose if it differs, or a comment. Shown are actives, neighbours in structure and some others; about 7.5% of the full set was active somewhere. The call rests on the fitted dose curve; in most records, active means well fitted curve in the direction sought with a large enough effect; inconclusive means small, poorly fitted or top-dose-only effect, or another doubt; inactive means no such curve, though single readings can be large; an effect the other way counts as inactive or inconclusive. Potency means the concentration at half of the fitted maximal effect.

SMILES	FLuc modulator	Rab9 prom act	SMN2 splice enh	ELG1 genotox	NPC1 prom act
Cc1ccc(NC(=O)CCc2nnc3ccc(N4CCC5(CC4)OCCO5)nn23)cc1F	0%	-1%	.	0%	-5%
COc1ccc2ccccc2c1/C=N/Nc1ccc(Cl)c(C(=O)O)c1	?	?	.	11%	?
COC(=O)C(Cc1ccc(O)cc1)NC(=O)c1ccccc1 (stereo unspecified)	19µM*	-3%	29%	0%	-5%
COc1cc(/C=N/Nc2ccccc2[N+](=O)[O-])ccc1OC(=O)c1ccccc1F	9.5µM*	3.2µM*	6.3µM*	2.6µM*	4µM*
Cc1o[nH]c(=O)c1CCC(N)C(=O)O (stereo unspecified)	.	.	-6%	.	.
CC(=O)c1cccc(NC(=O)Cc2noc3ccccc23)c1	-5%	.	.	.	.
c1ccc2c(c1)ncn2CCCOc1ccc2c(c1)CCC2	15µM*	0%	-29%	23%	16%
O=C(CCC(=O)NNC(=O)c1ccc(Cl)cc1Cl)NCc1ccccc1	1%	3%	.	1%	-1%
CCCCn1nc(NC(=O)c2cccs2)c2cc3cc(OC)ccc3nc21	19µM*	-6%	9%	0%	-1%
CCOC(=O)C1CCCN(c2c(C(=O)c3ccccc3)cnc3ccc(F)cc23)C1 (stereo unspecified)	-12%	.	-5%	.	.
Cc1nc(-c2ccccn2)sc1C(=O)Nc1ccc(F)cc1F	-16%	4µM*	8%	?	10%
O=C(NCc1ccc(Cl)cc1)c1cc(-c2cccs2)on1	-1%	-1%	14%	-2%	1%
COC(=O)C1=C(C(=O)OC)[C@@H]2N(C)c3ccccc3[C@@]23C[C@@H](C(=O)OC)N(S(=O)(=O)c2ccc([N+](=O)[O-])cc2)C3=N1	.	.	3%[9.22 µM]	.	.
O=c1oc(-c2ccccc2F)nc2scc(-c3ccccc3)c12	4.8µM*	?	.	?	18%
CCC(Oc1ccccc1)C(=O)Nc1nc2ccccc2[nH]1 (stereo unspecified)	?	15%	8%	26%	17%
CN(C)c1cccc(C(=O)Nc2cccc(S(=O)(=O)NC3=NCCC3)c2)c1	21µM*	2.2µM*	.	?	2.8µM*
Cc1noc(-c2ccc(NCc3ccccc3)c([N+](=O)[O-])c2)n1	-16%	.	.	.	.
COC(=O)Cc1c(C)c2ccc(OC(=O)c3ccco3)cc2oc1=O	17µM*	1%	-4%	4%	0%
Clc1ccc(OCCSc2ncccn2)cc1	6.7µM*	3.5µM*	25µM*	8.2µM*	2.5µM*
N#CCCN/N=C(/Cc1nc2ccccc2[nH]1)c1cccc(Cl)c1	?	19%	0.56µM*	0%	11%
COc1ccc(C2C(=O)N(C3CCCCCC3)CC(=O)N2CCc2ccc(OC)c(OC)c2)cc1 (stereo unspecified)	-1%	.	.	.	.
Cc1c(C(=O)N2CCCC2)oc2ccc(Br)cc12	?	3%	.	25%	5%
O=C(c1ccc2nc(N3CCCCC3)sc2c1)N1CCN(Cc2ccc3c(c2)OCO3)CC1	-13%	-2%	-64%	23µM*	11%
Cc1ccc(OCC(=O)Nc2cc(-c3cccc(C)c3)nn2-c2ccccc2)cc1	-1%	.	.	.	.
O=C(/C=C/Nc1cccc([N+](=O)[O-])c1)c1cccs1	1.7µM*	3.2µM*	16µM*	?	21%
SMILES	FLuc modulator	Rab9 prom act	SMN2 splice enh	ELG1 genotox	NPC1 prom act
O=C(CNC(=S)NC(=O)c1ccco1)c1ccccc1	12µM*	23%	2%	16%	?
CCCCOC(=O)Nc1ccc(C(C)C)cc1	9.5µM*	?	14µM*	?	?
CCOC(=O)c1nn(-c2ccc3c(c2)CCN3C(C)=O)cc1O	3.8µM*	2.2µM*	10µM*	1.6µM*	1.6µM*
Cc1cccc(OC(=O)c2cc(-c3ccc4c(c3)OCCO4)on2)c1	4.8µM*	.	.	.	.
O=C(c1cc2cc(F)ccc2[nH]1)N1CCc2ccccc21	?	3.5µM*	.	?	4µM*
O=C(CCNC(=O)c1ccccc1Cl)Nc1cccc(S(=O)(=O)N2CCCC2)c1	-12%	11%	.	1%	5%
CCNC(=S)NNC(=O)c1cc(-c2cccc(OCC)c2)nc2ccccc12	1.3µM*	17%	16%	?	12%
CCOC(=O)CC(=O)CSc1nc2c(cc1C#N)CCC2	13µM*	6%	-4%	2%	-2%
COc1cccc(OCc2nc3ccccc3n2CCOc2cccc(C)c2)c1	-18%	.	12%	.	.
COc1ccc(OC)c(-n2c(=O)[nH]c3cc(C(=O)NCCc4ccc(OC)c(OC)c4)ccc3c2=O)c1	-2%	.	5%	.	.
O=C(CSc1nnc(NCc2ccccc2)s1)NC1CCS(=O)(=O)C1 (stereo unspecified)	17µM*	-13%	.	0%	0%
COc1ccccc1NC(=O)Nc1ccc(C(N)=O)cc1	?	?	?	14%	18%
Cc1nc(C#N)c(N/N=C/c2c(F)cccc2Cl)o1	24µM*	19%	?	5%	10%
CC1(C)Cc2c(sc3nc(-c4cccs4)n(N)c(=O)c23)CO1	6µM*	2.8µM*	-9%	-15%	?
Cc1ccc(-c2nnc(Nc3ccc(C(=O)N(C)C)cc3)c3ccccc23)cc1S(=O)(=O)N(C)C	?	.	-15%	.	.
COc1ccc(/C=C/C2=NC(=C\N(C)C)/C(=O)O2)cc1	21µM*	?	23%	?	?
CCCCOC(=O)Nc1cccc(C(=O)OCC)c1	?	0.32µM*	?	?	0.22µM*
O=C(O)/C=C/c1cn(-c2ccccc2)nc1-c1ccc(-c2ccc([N+](=O)[O-])cc2)o1	9.5µM*	-1%	.	0%	-3%
Cc1ccccc1Nc1c(-c2ccco2)nc2c(C)cccn12	13µM*	.	16µM*	.	.
Cc1nn2c(-c3ccc(F)cc3)ccnc2c1Br	0%	-5%	.	1%	-7%
Cc1ccc(-n2cc(CNC(C)Cn3cncn3)c(-c3ccc(F)cc3)n2)cc1 (stereo unspecified)	17µM*	-4%	-7%	0%	2%
COCCN(CCOC)c1ncnc2c1cnn2-c1ccc(Cl)cc1	15µM*	?	?	10µM*	?
COc1ccccc1N(C)S(=O)(=O)c1ccc(C(=O)OCC(=O)NCCC2=CCCCC2)cc1	-3%	-10%	?	0%	-1%
Cc1ccc(C2C(C#N)=C(N)Oc3cc(N)ccc32)cc1 (stereo unspecified)	-4%	5%	.	-1%	-7%
O=C(Nc1ccc(Br)cc1)N1CCCC(O)C1 (stereo unspecified)	-10%	20%	4%	14%	10%
COc1cc(OC)c2c(=O)c(O)c(-c3ccc(OC)c(OC)c3)oc2c1	.	.	-4%	.	.
